From PubChem BioAssay AID1159580 (chemical genetic matrix, 2015)
Screen size: about 5,500 compounds; about 2,000 (36%) were called active. About 18% were inconclusive and are not listed. This is one part of the list. A number with no mark means an inactive call. Cut-off read from the data, not from the text of the source: active = normalized growth mostly below about 0.91 (no sharp cut-off); inconclusive = no clear call, values can overlap the other calls; inactive = mostly above about 0.92.

Experiment: chemical genetic growth profiling, strain panel (AID 1159580);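 note: tested at 20 µM; growth read once vehicle control cultures reached saturation at 30 °C; 1 = growth at the plate median or of vehicle wells; lower values mean less growth of the strain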
Conditions: S. cerevisiae deletion strains, growth OD
[1] = locus YAL040C, strain CLN3, hits give low values
[2] = locus YCL061C, strain MRC1 (second series), hits give low values
[3] = locus YDR150W, strain NUM1, hits give low values
[4] = locus YDR363W, strain ESC2, hits give low values
[5] = locus YER002W, strain NOP16, hits give low values
[6] = locus YNL175C, strain NOP13, hits give low values
[7] = locus YNL197C, strain WHI3, hits give low values
[8] = locus YNL224C, strain SQS1, hits give low values
[9] = locus YOR083W, strain WHI5 (second series), hits give low values

## S=c1[nH]nc(Nc2ccc(I)cc2)s1
Locus YAR019C, strain CDC15, hits give low values
  normalized growth: 0.839 (active)
Locus YBL105C, strain PKC1, hits give low values
  normalized growth: 0.874 (active)
Locus YBR135W, strain CKS1, hits give low values
  normalized growth: 0.881 (active)
Locus YBR136W, strain MEC1, hits give low values
  normalized growth: 0.871 (active)
Locus YBR160W, strain CDC28, hits give low values
  normalized growth: 0.885 (active)
Locus YDL017W, strain CDC7, hits give low values
  normalized growth: 0.873 (active)
Locus YDL028C, strain MPS1, hits give low values
  normalized growth: 0.873 (active)
Locus YDL101C, strain DUN1, hits give low values
  normalized growth: 0.917
Locus YDL108W, strain KIN28, hits give low values
  normalized growth: 0.868 (active)
Locus YDL132W, strain cdc53, hits give low values
  normalized growth: 0.904
Locus YDL214C, strain PRR2, hits give low values
  normalized growth: 0.722
Locus YDR052C, strain DBF4, hits give low values
  normalized growth: 0.874 (active)
Locus YDR054C, strain cdc34, hits give low values
  normalized growth: 0.912
Locus YDR226W, strain ADK1, hits give low values
  normalized growth: 0.878 (active)
Locus YDR477W, strain SNF1, hits give low values
  normalized growth: 0.644 (active)
Locus YER123W, strain YCK3, hits give low values
  normalized growth: 0.504 (active)
Locus YER133W, strain GLC7, hits give low values
  normalized growth: 0.607 (active)
Locus YFL009W, strain cdc4, hits give low values
  normalized growth: 0.845 (active)
Locus YFL029C, strain CAK1, hits give low values
  normalized growth: 0.814 (active)
Locus YFR003C, strain YPI1, hits give low values
  normalized growth: 0.869 (active)
Locus YFR019W, strain FAB1, hits give low values
  normalized growth: 0.813
Locus YFR028C, strain CDC14, hits give low values
  normalized growth: 0.871 (active)
Locus YGR040W, strain KSS1, hits give low values
  normalized growth: 0.658 (active)
Locus YGR052W, strain FMP48, hits give low values
  normalized growth: 0.744
Locus YGR092W, strain DBF2, hits give low values
  normalized growth: 0.326 (active)
Locus YHR030C, strain SLT2, hits give low values
  normalized growth: 0.279 (active)
Locus YHR079C, strain IRE1, hits give low values
  normalized growth: 0.362 (active)
Locus YHR082C, strain KSP1, hits give low values
  normalized growth: 0.653
Locus YHR205W, strain SCH9, hits give low values
  normalized growth: 0.821
Locus YIL147C, strain SLN1, hits give low values
  normalized growth: 0.866 (active)
Locus YJL095W, strain BCK1, hits give low values
  normalized growth: 0.396 (active)
Locus YJL128C, strain PBS2, hits give low values
  normalized growth: 0.882
Locus YJL157C, strain FAR1, hits give low values
  normalized growth: 0.699 (active)
Locus YJR016C, strain ILV3, hits give low values
  normalized growth: 0.85 (active)
Locus YJR066W, strain TOR1 (second series), hits give low values
  normalized growth: 0.14 (active)
Locus YJR066W, strain TOR1, hits give low values
  normalized growth: 0.462 (active)
Locus YKL048C, strain ELM1, hits give low values
  normalized growth: 0.857
Locus YKL067W, strain YNK1, hits give low values
  normalized growth: 0.746
Locus YKL101W, strain HSL1, hits give low values
  normalized growth: 0.77
Locus YKL193C, strain SDS22, hits give low values
  normalized growth: 0.849 (active)
Locus YKL203C, strain TOR2, hits give low values
  normalized growth: 0.648 (active)
Locus YLR113W, strain HOG1, hits give low values
  normalized growth: 0.51 (active)
Locus YLR133W, strain CKI1, hits give low values
  normalized growth: 0.745
Locus YLR403W, strain SFP1, hits give low values
  normalized growth: 0.566 (active)
Locus YML070W, strain DAK1, hits give low values
  normalized growth: 0.676 (active)
Locus YMR001C, strain CDC5, hits give low values
  normalized growth: 0.85 (active)
Locus YMR205C, strain PFK2 (second series), hits give low values
  normalized growth: 0.743 (active)
Locus YMR277W, strain FCP1, hits give low values
  normalized growth: 0.863 (active)
Locus YNL006W, strain LST8, hits give low values
  normalized growth: 0.87 (active)
Locus YNL020C, strain ARK1, hits give low values
  normalized growth: 0.71 (active)
Locus YNL161W, strain CBK1, hits give low values
  normalized growth: 0.87 (active)
Locus YNL183C, strain NPR1, hits give low values
  normalized growth: 0.516 (active)
Locus YNL207W, strain RIO2, hits give low values
  normalized growth: 0.818 (active)
Locus YNL222W, strain SSU72, hits give low values
  normalized growth: 0.864 (active)
Locus YNL307C, strain MCK1 (second series), hits give low values
  normalized growth: 0.701
Locus YOL078W, strain AVO1, hits give low values
  normalized growth: 0.847 (active)
Locus YOL136C, strain PFK27, hits give low values
  normalized growth: 0.651 (active)
Locus YOR061W, strain CKA2, hits give low values
  normalized growth: 0.755
Locus YOR119C, strain RIO1, hits give low values
  normalized growth: 0.61 (active)
Locus YOR231W, strain MKK1, hits give low values
  normalized growth: 0.447 (active)
Locus YOR329C, strain SCD5, hits give low values
  normalized growth: 0.847 (active)
Locus YPL031C, strain PHO85, hits give low values
  normalized growth: 0.495 (active)
Locus YPL153C, strain RAD53, hits give low values
  normalized growth: 0.512 (active)
Locus YPL204W, strain HRR25, hits give low values
  normalized growth: 0.486 (active)
Locus YPL209C, strain IPL1, hits give low values
  normalized growth: 0.85 (active)
Locus YPL256C, strain CLN2, hits give low values
  normalized growth: 0.438 (active)
Locus YPR025C, strain CCL1, hits give low values
  normalized growth: 0.863 (active)
Locus YPR106W, strain ISR1, hits give low values
  normalized growth: 0.894
Locus YPR111W, strain DBF20, hits give low values
  normalized growth: 0.911
Strain NNK1, hits give low values
  normalized growth: 0.893
Strain TSCII, hits give low values
  normalized growth: 0.838 (active)

## Oc1cc2c(cc1O)CN(C(=S)NCCc1ccc(Cl)cc1)CCC2
Locus YAL013W, strain DEP1, hits give low values
  normalized growth: 0.609 (active)
[1]
  normalized growth: 1.09
[2]
  normalized growth: 0.683 (active)
[3]
  normalized growth: 0.656 (active)
[4]
  normalized growth: 0.879
[5]
  normalized growth: 1
Locus YGR078C, strain PAC10, hits give low values
  normalized growth: 0.995
Locus YGR229C, strain SMI1, hits give low values
  normalized growth: 0.128 (active)
Locus YJR075W, strain HOC1, hits give low values
  normalized growth: 0.718 (active)
Locus YMR263W, strain SAP30, hits give low values
  normalized growth: 0.994
Locus YNL128W, strain TEP1, hits give low values
  normalized growth: 0.975
[6]
  normalized growth: 1
[7]
  normalized growth: 0.98
[8]
  normalized growth: 0.997
Locus YNL322C, strain KRE1, hits give low values
  normalized growth: 0.992
[9]
  normalized growth: 0.897

## O=C(O)C1CCNCC1
[1]
  normalized growth: 1
[2]
  normalized growth: 0.998
[3]
  normalized growth: 1
[4]
  normalized growth: 0.964
[5]
  normalized growth: 0.995
Locus YNL153C, strain GIM3, hits give low values
  normalized growth: 1.01
[6]
  normalized growth: 0.992
[7]
  normalized growth: 0.992
[8]
  normalized growth: 0.997
[9]
  normalized growth: 1.01
Locus YPL055C, strain LGE1, hits give low values
  normalized growth: 1.01
